Experimental data published in ChEMBL document CHEMBL3988442, “University of Dundee, Small-Polar-MMV Screening Library” (2021).
For some assays here: Entries with a potency or affinity are not part of this list.

Key:
Design in all cases: scale not given: direction of the effect not stated beside the values
[1] = target: Protein translocase subunit SecA (Escherichia coli (strain K12)) (UniProt P10408); assay: Assay to Identify E. coli SecA ATPase Inhibitors; type: functional; conditions: 30 µM
[2] = target: T1, Ubiquitin-activating enzyme e1, putative (Leishmania donovani (strain BPK282A1)) (UniProt E9BSI1); assay: Leishmania donovani Ubiquitin Activating Enzyme (LdE1); type: functional; conditions: 30 µM
T1 sequence (whole entry): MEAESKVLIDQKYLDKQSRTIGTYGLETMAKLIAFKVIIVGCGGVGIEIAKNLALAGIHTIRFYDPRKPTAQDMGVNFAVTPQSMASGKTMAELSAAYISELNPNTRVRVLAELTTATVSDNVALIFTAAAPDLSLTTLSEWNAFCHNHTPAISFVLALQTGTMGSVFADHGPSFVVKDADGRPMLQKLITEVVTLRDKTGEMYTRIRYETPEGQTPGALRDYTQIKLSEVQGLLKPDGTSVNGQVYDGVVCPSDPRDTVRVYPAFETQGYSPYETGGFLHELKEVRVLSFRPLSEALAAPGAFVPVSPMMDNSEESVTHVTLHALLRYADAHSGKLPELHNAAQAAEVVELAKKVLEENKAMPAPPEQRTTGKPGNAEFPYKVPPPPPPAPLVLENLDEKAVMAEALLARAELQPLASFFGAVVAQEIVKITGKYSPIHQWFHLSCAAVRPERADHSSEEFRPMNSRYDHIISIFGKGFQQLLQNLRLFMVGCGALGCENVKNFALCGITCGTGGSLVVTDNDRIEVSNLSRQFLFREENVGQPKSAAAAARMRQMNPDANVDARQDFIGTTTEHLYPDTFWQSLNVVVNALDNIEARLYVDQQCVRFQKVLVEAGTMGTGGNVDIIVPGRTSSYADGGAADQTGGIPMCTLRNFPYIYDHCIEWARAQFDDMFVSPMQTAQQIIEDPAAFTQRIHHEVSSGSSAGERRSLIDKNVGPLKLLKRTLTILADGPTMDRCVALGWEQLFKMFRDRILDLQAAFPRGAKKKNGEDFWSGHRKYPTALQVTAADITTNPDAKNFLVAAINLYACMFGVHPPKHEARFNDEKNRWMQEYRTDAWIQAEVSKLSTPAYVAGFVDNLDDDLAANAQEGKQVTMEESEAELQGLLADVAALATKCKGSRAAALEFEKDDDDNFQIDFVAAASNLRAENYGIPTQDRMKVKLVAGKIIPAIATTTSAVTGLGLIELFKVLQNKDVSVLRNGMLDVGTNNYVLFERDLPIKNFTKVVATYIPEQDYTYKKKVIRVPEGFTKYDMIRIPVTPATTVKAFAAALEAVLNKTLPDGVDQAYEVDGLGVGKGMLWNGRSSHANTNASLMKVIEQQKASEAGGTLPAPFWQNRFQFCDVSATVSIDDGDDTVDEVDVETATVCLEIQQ

[3] = target: AMP-activated protein kinase, AMPK (Homo sapiens) (UniProt P54646+O43741+P54619+Q9UGJ0+Q9Y478+Q13131+Q9UGI9); assay: AMP-dependent Kinase enzyme assay. An in vitro enzyme assay that detects ADP turnover that is directly proportional to AMPK activity. This uses naive AMPK that is activated during the assay with MK-8722; type: functional; conditions: 30 µM
[4] = target: Sialic acid-binding Ig-like lectin 9 (Homo sapiens) (UniProt Q9Y336); assay: Hs-Siglec9 ALPHAscreen SOP 20170721; conditions: 10 µM
Trypanosoma cruzi = assay: Trypanosoma cruzi phosphomannomutase and mannose-1-phosphate guanylyltransferase assay; type: functional; conditions: 10 µM
[5] = target: T2, Arginase-2, mitochondrial (Homo sapiens) (UniProt P78540); assay: in vitro enzyme assay to detect the production of urea directly proportional to the activity of Arginase II; type: functional; conditions: 33.3 µM; further: in the data most compounds retested in dose-response had high values
T2 sequence (whole entry): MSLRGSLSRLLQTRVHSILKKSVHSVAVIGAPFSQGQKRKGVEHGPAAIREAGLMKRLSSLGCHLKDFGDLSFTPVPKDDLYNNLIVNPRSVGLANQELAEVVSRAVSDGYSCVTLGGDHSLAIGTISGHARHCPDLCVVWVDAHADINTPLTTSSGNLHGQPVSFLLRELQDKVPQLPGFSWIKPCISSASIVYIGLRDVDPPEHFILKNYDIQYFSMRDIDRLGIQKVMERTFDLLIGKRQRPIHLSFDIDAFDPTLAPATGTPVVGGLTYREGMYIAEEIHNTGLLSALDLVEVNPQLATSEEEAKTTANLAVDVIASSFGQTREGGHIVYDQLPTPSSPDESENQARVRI

[6] = target: T3, Proteasome subunit beta (Trypanosoma cruzi) (UniProt O96673); assay: Trypanosoma cruzi proteasome chymotrypsin-like activity (TcProtChymo) assay.; further: in the data most compounds retested in dose-response had high values; type: functional; conditions: 9.37 µM
T3 sequence (whole entry): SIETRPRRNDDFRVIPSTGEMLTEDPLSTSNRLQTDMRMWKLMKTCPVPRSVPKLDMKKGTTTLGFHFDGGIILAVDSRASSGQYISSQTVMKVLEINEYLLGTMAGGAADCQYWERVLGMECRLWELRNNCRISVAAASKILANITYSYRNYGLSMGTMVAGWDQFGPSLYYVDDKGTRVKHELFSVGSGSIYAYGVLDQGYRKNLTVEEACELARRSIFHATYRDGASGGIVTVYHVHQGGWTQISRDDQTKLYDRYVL

Homo sapiens = species: Homo sapiens; assay: To identify inhibition of the IFN signalling (Jak-Stat) pathway via expression of an eGFP reporter gene under the control of an IFN-stimulated response element (ISRE) containing MxA promoter.; type: functional; conditions: 30 µM
[7] = target: T4, Tyrosyl-tRNA synthetase, putative (Trypanosoma cruzi (strain CL Brener)) (UniProt Q4DSP6); assay: Trypanosoma cruzi tyrosyl tRNA synthetase (TcYRS) _High Tyrosine SOP; type: functional; conditions: 30 µM; further: in the data most compounds retested in dose-response had high values
T4 sequence (whole entry): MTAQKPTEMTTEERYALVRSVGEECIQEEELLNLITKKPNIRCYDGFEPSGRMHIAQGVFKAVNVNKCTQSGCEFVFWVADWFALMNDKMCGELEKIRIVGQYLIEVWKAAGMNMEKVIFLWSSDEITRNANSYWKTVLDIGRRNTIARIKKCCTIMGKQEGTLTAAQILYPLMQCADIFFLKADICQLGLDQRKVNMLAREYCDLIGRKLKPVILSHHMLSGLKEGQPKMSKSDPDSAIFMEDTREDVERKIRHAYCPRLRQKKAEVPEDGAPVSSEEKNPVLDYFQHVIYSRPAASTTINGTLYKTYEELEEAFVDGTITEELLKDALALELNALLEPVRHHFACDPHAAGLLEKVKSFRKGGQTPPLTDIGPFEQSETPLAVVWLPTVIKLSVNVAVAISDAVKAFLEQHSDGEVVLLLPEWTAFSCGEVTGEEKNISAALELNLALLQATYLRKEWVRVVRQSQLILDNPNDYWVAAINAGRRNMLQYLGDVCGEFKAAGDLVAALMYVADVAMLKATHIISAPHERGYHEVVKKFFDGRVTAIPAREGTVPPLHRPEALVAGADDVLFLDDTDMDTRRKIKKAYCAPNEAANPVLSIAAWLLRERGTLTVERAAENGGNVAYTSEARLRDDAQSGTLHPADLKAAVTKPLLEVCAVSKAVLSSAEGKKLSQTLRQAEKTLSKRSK

[8] = target: T4, Tyrosyl-tRNA synthetase, putative (Trypanosoma cruzi (strain CL Brener)); assay: Trypanosoma cruzi tyrosyl tRNA synthetase (TcYRS) SOP; type: functional; conditions: 30 µM
[9] = target: Chromo domain-containing protein 1 (Saccharomyces cerevisiae (strain ATCC 204508 / S288c) (Baker's yeast)) (UniProt P32657); assay: ScCHD-1 Enzyme Inhibition Assay; type: functional; conditions: 30 µM; further: in the data most compounds retested in dose-response had high values
Sequence of Chromo domain-containing protein 1 (Saccharomyces cerevisiae (strain ATCC 204508 / S288c) (Baker's yeast)) (P32657 whole entry, the tested form may be a part): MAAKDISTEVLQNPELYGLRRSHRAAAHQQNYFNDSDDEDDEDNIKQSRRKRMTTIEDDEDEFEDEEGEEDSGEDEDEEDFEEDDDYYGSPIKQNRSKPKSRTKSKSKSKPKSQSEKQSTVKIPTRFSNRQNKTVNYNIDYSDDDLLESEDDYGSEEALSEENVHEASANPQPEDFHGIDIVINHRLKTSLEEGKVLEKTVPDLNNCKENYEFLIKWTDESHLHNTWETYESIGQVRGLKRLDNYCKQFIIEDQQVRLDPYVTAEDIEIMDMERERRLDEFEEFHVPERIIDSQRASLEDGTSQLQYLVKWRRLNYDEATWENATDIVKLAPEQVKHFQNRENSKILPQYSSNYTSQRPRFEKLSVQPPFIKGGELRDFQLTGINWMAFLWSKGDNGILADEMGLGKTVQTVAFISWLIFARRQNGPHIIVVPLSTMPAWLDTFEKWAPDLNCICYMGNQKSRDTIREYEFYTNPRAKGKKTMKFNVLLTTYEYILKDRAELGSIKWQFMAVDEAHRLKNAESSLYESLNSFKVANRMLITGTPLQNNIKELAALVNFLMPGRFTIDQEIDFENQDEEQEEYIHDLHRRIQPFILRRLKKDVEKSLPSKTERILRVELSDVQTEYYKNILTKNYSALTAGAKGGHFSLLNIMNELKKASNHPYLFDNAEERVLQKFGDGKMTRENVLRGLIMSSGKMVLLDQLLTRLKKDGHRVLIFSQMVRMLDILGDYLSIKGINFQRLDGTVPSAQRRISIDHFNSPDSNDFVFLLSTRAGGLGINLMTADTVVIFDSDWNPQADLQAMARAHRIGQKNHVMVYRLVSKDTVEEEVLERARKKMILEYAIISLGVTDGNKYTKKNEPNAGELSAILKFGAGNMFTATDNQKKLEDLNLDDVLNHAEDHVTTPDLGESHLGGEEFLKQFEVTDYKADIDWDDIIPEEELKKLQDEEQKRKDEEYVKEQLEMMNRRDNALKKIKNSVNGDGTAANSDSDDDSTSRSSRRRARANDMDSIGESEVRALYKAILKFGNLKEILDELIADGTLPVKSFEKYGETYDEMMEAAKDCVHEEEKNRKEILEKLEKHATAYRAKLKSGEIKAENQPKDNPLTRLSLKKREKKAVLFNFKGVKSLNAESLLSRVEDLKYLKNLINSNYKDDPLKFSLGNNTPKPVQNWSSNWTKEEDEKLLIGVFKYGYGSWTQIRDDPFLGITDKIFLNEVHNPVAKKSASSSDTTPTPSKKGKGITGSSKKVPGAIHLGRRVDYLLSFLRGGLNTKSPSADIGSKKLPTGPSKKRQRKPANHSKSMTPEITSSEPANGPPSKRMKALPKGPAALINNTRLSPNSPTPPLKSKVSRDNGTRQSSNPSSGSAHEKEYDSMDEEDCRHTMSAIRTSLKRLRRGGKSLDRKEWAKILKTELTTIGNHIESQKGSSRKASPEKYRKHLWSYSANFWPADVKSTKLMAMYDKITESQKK

Sequence of Protein translocase subunit SecA (Escherichia coli (strain K12)) (P10408 whole entry): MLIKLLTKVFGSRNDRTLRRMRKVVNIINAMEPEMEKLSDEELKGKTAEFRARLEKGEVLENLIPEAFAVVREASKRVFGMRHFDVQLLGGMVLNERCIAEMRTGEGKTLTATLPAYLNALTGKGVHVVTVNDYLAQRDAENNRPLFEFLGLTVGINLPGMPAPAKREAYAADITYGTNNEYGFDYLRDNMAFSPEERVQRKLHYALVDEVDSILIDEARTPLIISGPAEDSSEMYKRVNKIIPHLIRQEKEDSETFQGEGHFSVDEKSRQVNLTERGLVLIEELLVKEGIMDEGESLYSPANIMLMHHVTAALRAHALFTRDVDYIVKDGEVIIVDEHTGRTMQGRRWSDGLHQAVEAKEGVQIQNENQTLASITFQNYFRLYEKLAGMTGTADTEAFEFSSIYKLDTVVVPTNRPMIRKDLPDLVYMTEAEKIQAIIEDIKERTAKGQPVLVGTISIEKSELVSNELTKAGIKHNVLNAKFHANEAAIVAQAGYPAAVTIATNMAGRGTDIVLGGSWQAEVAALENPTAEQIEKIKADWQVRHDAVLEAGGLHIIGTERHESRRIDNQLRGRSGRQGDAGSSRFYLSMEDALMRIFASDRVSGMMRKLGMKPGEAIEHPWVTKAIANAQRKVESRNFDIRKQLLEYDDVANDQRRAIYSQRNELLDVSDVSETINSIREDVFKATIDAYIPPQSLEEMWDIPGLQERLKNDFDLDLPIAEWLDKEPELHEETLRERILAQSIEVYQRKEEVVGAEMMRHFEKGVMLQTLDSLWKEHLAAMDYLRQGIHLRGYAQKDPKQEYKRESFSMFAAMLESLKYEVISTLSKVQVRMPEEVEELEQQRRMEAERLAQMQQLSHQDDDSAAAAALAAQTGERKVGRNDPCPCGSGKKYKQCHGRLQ
Sequence of Sialic acid-binding Ig-like lectin 9 (Homo sapiens) (Q9Y336 whole entry): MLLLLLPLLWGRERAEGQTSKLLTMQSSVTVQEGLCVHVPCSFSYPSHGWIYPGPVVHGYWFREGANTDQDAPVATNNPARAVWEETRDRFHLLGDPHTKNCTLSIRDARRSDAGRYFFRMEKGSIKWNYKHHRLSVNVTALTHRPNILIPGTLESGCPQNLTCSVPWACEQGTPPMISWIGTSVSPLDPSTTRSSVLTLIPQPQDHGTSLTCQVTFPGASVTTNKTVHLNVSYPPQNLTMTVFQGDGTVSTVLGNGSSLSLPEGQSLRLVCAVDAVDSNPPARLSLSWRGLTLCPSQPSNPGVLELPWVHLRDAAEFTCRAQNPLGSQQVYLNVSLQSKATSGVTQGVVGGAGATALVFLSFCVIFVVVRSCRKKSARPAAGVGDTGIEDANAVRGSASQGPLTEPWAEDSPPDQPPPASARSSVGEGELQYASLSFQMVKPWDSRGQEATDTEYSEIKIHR

SMILES | Percent Effect [1] [%] | Percent Effect [2] [%] | Percent Effect [3] [%] | Percent Effect [4] [%] | Percent Effect (Trypanosoma cruzi) [%] | Percent Effect [5] [%] | Percent Effect [6] [%] | Percent Effect (Homo sapiens) [%] | Percent Effect [7] [%] | Percent Effect [8] [%] | Percent Effect [9] [%]
CCN1CCC(CNC(=O)NCc2cc(-c3ccc(C)cc3)no2)C1 (stereo unspecified) | 0.151 | 0 | -6.65 | 3.46 | 3.44 | -3.14 | 12.2 | 5.69 | 10.9 | 25.6 | -5.52
Cc1cc(CN(C)C2CCCN(Cc3noc(C4CC4)n3)C2)no1 (stereo unspecified) | -2.13 | 15.8 | -10.8 | -8.06 | -9.62 | -1.8 | 12.4 | 15.9 | 1.48 | 3.7 | -9.14
COc1nccc(N2CCN(Cc3ccc(C)cc3)C(=O)C2)c1C#N | -1.96 | 15.6 | -4.99 | 5.78 | 8.16 | -33.1 | 13.3 | -2.81 | 8.6 | 21 | 9
O=C(c1ccc(N2CCCC2)nn1)N1CCCC(n2cccn2)C1 (stereo unspecified) | -6.6 | 10.5 | -3 | -5.01 | -6.44 | 5.4 | 5.33 | -4.4 | 4.43 | 3.7 | 1.12
CN1C(=O)CC(C(=O)O)C12CCN(Cc1ccc(Cl)cc1F)CC2 (stereo unspecified) | -2.86 | 10.7 | -8 | 3.22 | -0.487 | 2.6 | 10.1 | 10.2 | 6.01 | 21 | -6.2
Cc1cc(C2CCCN(CCc3ccccn3)C2)n[nH]1 (stereo unspecified) | -4.83 | 2.53 | -4 | 3.7 | 9.73 | 1.14 | -1.23 | -3.32 | -7.39 | 11.4 | -2.02
Cc1csc(NC(=O)CN2CCC(c3ccnn3CCO)CC2)n1 | -4.67 | 25.3 | -7.88 | -3.79 | 4.06 | 0 | 9.42 | 47.6 | 8.37 | 26.6 | -7.33
CCc1cnc(N2CC3(CCN(C(=O)c4ccoc4)C3)C2)nc1 | -7.71 | -10.4 | 3.45 | 3.13 | -2.46 | 5.52 | 9.65 | 8.56 | -2.15 | -1.24 | -0.64
COc1ccc(C(=O)N2CCCC2c2ccco2)cc1OC (stereo unspecified) | 2.38 | 2.6 | -1.48 | -11.9 | -4.24 | -1.94 | 14.8 | 9.23 | 3.17 | 8.97 | -10.7
O=c1oc(-c2cccs2)nn1CC(O)c1ccccc1 (stereo unspecified) | -3.18 | 8 | -5.55 | 2.71 | 0.292 | -27.6 | 5.58 | 7.94 | 10.4 | 16.1 | -4.32
Cc1nc(C)n(CC2CCCN2CCc2cccs2)n1 (stereo unspecified) | -2.28 | 15.8 | 3.79 | -4.64 | 7.89 | -2.68 | 25.4 | 10.2 | 13.2 | -7.32 | -11.4
COc1ccccc1C(O)CNC(=O)Nc1ncccc1C (stereo unspecified) | -3.85 | 12.7 | 3.4 | -8.4 | 6.52 | 0 | 8.27 | 16.1 | 5.42 | 16.5 | -4.09
Cc1nc(COC[C@@H]2CC[C@H]3[C@H](CCN3S(C)(=O)=O)O2)cs1 | 1.19 | 8.11 | -0.571 | -10.8 | -6.94 | 7.96 | 23.4 | 8.05 | 6.49 | 10.3 | 0.52
CC(C)(CO)NC(=O)C1CCC(=O)N(Cc2ccc(Cl)cc2)C1 (stereo unspecified) | -3.58 | 1.39 | 10.2 | 1.15 | -1.26 | -3.09 | 2.81 | -9.87 | -3.16 | 0 | 0.1
Cc1ccc(NC(=O)NC(C)c2nc[nH]n2)s1 (stereo unspecified) | -7.16 | 5.41 | 1.69 | 19.6 | -0.293 | 2.23 | 9.7 | -8.4 | 6.45 | 13.6 | -2.14
C=Cn1ncc(CN2C[C@@H]3CCCN3C[C@@H]2Cc2ccccc2)c1C | -3.58 | 4.05 | 3.48 | 4.39 | 2.37 | 0.696 | 11.2 | 26.4 | 6.45 | 14.3 | -13
